Where two headings read alike, the source gives them in different places.
Assays:
[1] = system: FYN; conditions: concentration: 1 μM, replicates: in singlicate; n = 1
[2] = system: GAK; conditions: concentration: 1 μM, replicates: in singlicate; n = 1
[3] = system: T1, GCN2(Kin.Dom.2,S808G); conditions: concentration: 1 μM, replicates: in singlicate; n = 1
T1 construct: gene EIF2AK4

[4] = system: GRK1; conditions: concentration: 1 μM, replicates: in singlicate; n = 1
[5] = system: T2, GRK2; conditions: concentration: 1 μM, replicates: in singlicate; n = 1
T2 construct: gene ADRBK1

[6] = system: T3, GRK3; conditions: concentration: 1 μM, replicates: in singlicate; n = 1
T3 construct: gene ADRBK2

[7] = system: GRK4; conditions: concentration: 1 μM, replicates: in singlicate; n = 1
[8] = system: GRK7; conditions: concentration: 1 μM, replicates: in singlicate; n = 1
[9] = system: GSK3A; conditions: concentration: 1 μM, replicates: in singlicate; n = 1
[10] = system: GSK3B; conditions: n = 1
[11] = concentration: 1 μM, replicates: in singlicate
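Note: KINOMEscan kinase panel screen.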

SMILES	%Inh [1] [%]	%Inh [2] [%]	%Inh [3] [%]	%Inh [4] [%]	%Inh [5] [%]	%Inh [6] [%]	%Inh [7] [%]	%Inh [8] [%]	%Inh [9] [%]	%Inh [10, 11] [%]	%Inh ([10]; 1 µM) [%]
Cc1ccc(NC(=O)c2ccnc(N3CCCCC3)c2)cc1-c1ccc(C(=O)NCC2CC2)cc1 [GW775610]	2	0	14	8	16	14	19	0	0	0	
Cn1cc(-c2ccc3c(c2)CCN3C(=O)Cc2cc(F)cc(C(F)(F)F)c2)c2c(N)ncnc21 [GSK2635225]	41	21	2	0	0	0	3	0	8	2	
Cl.Cl.NCC(NC(=O)c1cc(-c2cccnc2)c(-c2ccnc3[nH]ccc23)s1)c1ccccc1 (centres unmarked) [GSK1323434]	6	88	0	0	8	39	4	21	34	22	
Cn1cc(-c2ccc3c(c2)CCN3C(=O)Cc2cc(F)cc(F)c2F)c2c(N)ncnc21 [GSK2634140]	0	17	40	11	0	0	0	0	0	1	
O=C(Nc1c(F)cccc1F)c1cc(C(=O)c2ccccc2F)c[nH]1 [GSK1326180]	0	0	0	0	0	35	0	0	10	1	
Cl.O=C(Nc1ccc(Oc2ccc3[nH]c(NC(=O)c4ccco4)nc3c2)cc1)Nc1cc(C(F)(F)F)ccc1F [GW683134]	42	0	10	0	0	11	100	0	0	9	
COc1cc(Nc2nccc(N3CCC(NS(=O)(=O)c4ccc(NC(C)=O)cc4)CC3)n2)cc(OC)c1OC [GSK1379825]	67	44	0	0	62	44	0	0	0	10	
CS(=O)(=O)c1cccc(CNc2nc(Nc3ccc4c(c3)CCC(=O)N4)ncc2C(F)(F)F)c1	10	16	0	24	0	0	0	0	55	0	
Nc1ncnc2scc(-c3ccc(NC(=O)Cc4cc(F)ccc4F)cc3)c12.O=C(O)C(F)(F)F [SB-731254-M]	0	26	19	24	0	0	15	29	3	24	
COc1ccc(C2=C(Nc3cccc(O)c3)C(=O)NC2=O)cc1 [SB-390766]	34	0	61	0	0	33	0	0	41		35
CN(C)CCOc1ccc(-c2cc(-c3ccc(Cl)c(O)c3)c(-c3ccncc3)[nH]2)cc1.Cl.Cl [SB-684387]	78	42	0	43	0	21	0	17	41	10	
COc1cc(Nc2nccc(N3CCC(NC(=O)Nc4ccc5c(c4)OCO5)C3)n2)cc(OC)c1OC (centres unmarked) [GSK1379766]	36	21	0	0	0	8	0	0	0	2	
COc1cccc2c(-c3ccncc3)c(-c3ccc(F)cc3)nn12 [GW468513]	27	83	18	0	0	38	0	0	4	3	
CCNC(=O)/C=C/c1n[nH]c2cc(Sc3ccccc3C(=O)NC)ccc12	0	13	6	14	25	20	0	0	18	29	
Cc1ccc(Nc2ccnc(Nc3ccc(C)c(F)c3)n2)cc1O.Cl [GW582868]	79	53	36	100	0	70	0	0	14	7	
c1ccc(Oc2ccc(Nc3ccnc4cc(-c5ccc(CN6CCCCC6)o5)ccc34)cc2)nc1 [GW567143]	74	79	24	0	0	8	0	0	4	8	

SMILES	%Inh [1] [%]	%Inh [2] [%]	%Inh [3] [%]	%Inh [4] [%]	%Inh [5] [%]	%Inh [6] [%]	%Inh [7] [%]	%Inh [8] [%]	%Inh [9] [%]	%Inh [10, 11] [%]	%Inh ([10]; 1 µM) [%]
O=C(Nc1n[nH]c2nc(-c3cccc(O)c3)ccc12)C1CC1 [SB-711805]	0	23	12	24	0	0	24	3	98.8		96.3
N#Cc1cnc2cc(-c3cnc(CNCCN4CCOCC4)s3)ccc2c1Nc1ccc(Oc2ccccc2)cc1 [GW664114]	93.2	43	100	0	0	27	0	0	6	10	
Cc1ccc(C)c(NC(=O)Nc2ccc(C)c(-c3ccc(C(=O)Nc4ccncc4)cc3)c2)c1 [GSK1398473]	25	0	0	0	0	9	0	0	0	12	
COc1cccc(-c2nc(-c3ccccc3)[nH]c2-c2ccncc2)c1 [SB-610250]	24	72	1	0	0	49	0	0	0	19	
CC(C)(C)c1ccc(C(=O)Nc2cn3cc(-n4ccnc4)ccc3n2)cc1	21	0	27	42	51	0	12	21	2	14	
CSc1ccc(NC2=C(c3ccc(Cl)cc3)C(=O)NC2=O)cc1 [SB-317658]	4	12	0	2	21	12	5	26	37		0
Cc1ccccc1CC(=O)N1CCc2cc(-c3cn(C)c4ncnc(N)c34)ccc21 [GSK2603346]	32	32	65	9	3	0	0	0	1	2	
COc1cccc(CC(=O)N2CCc3cc(-c4cn(C)c5ncnc(N)c45)ccc32)c1 [GSK2608899]	9	31	70	0	0	0	9	0	0	15	
CN(c1ccc(F)c(NC(=O)c2cccc(OC(C)(C)C#N)c2Cl)c1)c1ccc2nc(NC(=O)C3CC3)sc2n1	79	0	0	0	0	6	4	21	4	0	
CN(c1ccc(NC(=O)Nc2cccc(Cl)c2)cc1)c1ccnc(N)n1.Cl [GW830707]	10	10	0	0	0	1	0	1	17	1	
Nc1ncc(-c2ccc3nccc(-c4ccncc4)c3c2)cc1S(=O)(=O)N1CCCCC1 [GSK1693850]	0	11	4	21	0	0	8	11	22	13	
O=C(O)C(F)(F)F.O=c1[nH]ccc2nc(N[C@@H]3CCNC3)nc(Nc3ccc4c(c3)S(=O)(=O)CC4)c12 [GSK2181306]	43	76	97.3	95.2	49	60	88	65	97.8	92.1	
CN(c1ccc2c(c1)nc(NCc1ccccc1)n2C)c1ccnc(Nc2ccc(CS(C)(=O)=O)cc2)n1.Cl [GW811603]	69	0	0	0	35	8	33	16	0	0	
Cc1nn2c(=O)cc(N3CCO[C@H](C)C3)nc2n1Cc1cccc(Cl)c1Cl [GSK2373693]	7	8	0	11	0	17	3	0	0	69	
CNc1nccc(-c2ccc3c(N)n[nH]c3c2)n1 [GSK2206003]	17	69	0	0	15	23	46	14	14	0	
COC(=O)Nc1nc2ccc(Oc3ccc(CC(=O)Nc4cc(C(F)(F)F)ccc4F)cc3)cc2[nH]1 [GW680903]	37	0	2	0	0	66	0	0	5	0	
